# PubChem BioAssay AID2148 (The Scripps Research Institute Molecular Screening Center, 2009)
# About 1,500 (62%) of roughly 2,400 compounds were called active. Rule as the data show it: active = inhibition above about 22%; inactive = the rest. The set was probably picked from earlier hits. The list is a sample of the results.
# Target: Melanin-concentrating hormone receptor 1 (Homo sapiens) (UniProt Q99705)
# Experiment: MCHR1 antagonists in cells, counter-screen for GPR7 antagonist project, cell-based, fluorescence, human (AID 2148);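 also: 0% = vehicle with agonist and 100% = vehicle without agonist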
# Conditions: MCHR1-expressing cells, fluorescence antagonist assay; at 4.4 µM; hits give high values
row,Structure (SMILES),inhibition
1,COc1cc(OC)cc(C(=O)N[C@H](C(=O)OCC(=O)NC(C)c2ccccc2)C(C)C)c1 (some centres not stated),65% (active)
2,Cc1ccc(C(=O)C[n+]2cc(-c3ccccc3)n3c2CCCCC3)cc1,16.7% (inactive)
3,O=C(Nc1ccc2c(c1)OCO2)C1CC(c2c(F)cccc2Cl)=NO1 (configuration not stated),2.22% (inactive)
4,O=C(CN1CCN(C(=S)NC2CCCC2)CC1)Nc1ccc(Oc2ccccc2)cc1,52.8% (active)
5,COc1cc(OC)c(-n2cc(-c3ccc(Cl)cc3)[nH]c2=O)cc1Cl,53.2% (active)
6,CCc1ccc(N(C(=O)c2csnn2)C(C(=O)NC2CCCCC2)c2ccncc2)cc1 (configuration not stated),17.6% (inactive)
7,OC(CNCC1CCCO1)Cn1c2ccc(Br)cc2c2cc(Br)ccc21 (configuration not stated),81.1% (active)
8,CCOc1ncccc1C(=O)NCCc1ccc(OC)cc1,13.4% (inactive)
9,Fc1ccc(-c2ccc(-c3nn4c(-c5ccco5)nnc4s3)o2)cc1,12.7% (inactive)
10,O=C(CN1C(=O)/C(=C/c2ccccc2F)Sc2ccccc21)NCc1cccnc1,63% (active)
11,CC(=O)N1CCCc2cc(S(=O)(=O)N3CCCC(C(=O)N4CCN(c5cccc(Cl)c5)CC4)C3)ccc21 (configuration not stated),71.3% (active)
12,N=c1c2c(-c3ccccc3)c(-c3ccccc3)n(Cc3ccccc3)c2ncn1CCCO,38.1% (active)
13,COc1ccc(N=C2SC(C(=O)Nc3ccc(F)cc3)CC(=O)N2C)cc1 (configuration not stated),3.76% (inactive)
14,COc1ccccc1N1CCN(c2ncnc3sc(C)c(-c4ccccc4)c23)CC1,56.4% (active)
15,Cc1ccc(NC(=O)CN2C(=O)NC(C)(c3ccc(Cl)cc3)C2=O)c(Br)c1 (configuration not stated),6.97% (inactive)
16,O=C(NC(=O)c1ccccc1)Nc1ccccc1O,14.3% (inactive)
17,COc1ccc(NS(=O)(=O)c2ccc(NC(=S)NC(=O)CC(C)C)cc2)cc1,58.1% (active)
18,O=C(NCCNc1ccc([N+](=O)[O-])cc1Cl)c1ccccc1F,35.2% (active)
19,O=C(Nc1nc(-c2ccc3c(c2)OCO3)cs1)c1ccncc1,67.8% (active)
20,COc1ccc(C(CCNCc2ccccc2F)c2ccc(F)cc2)cc1 (configuration not stated),42.1% (active)
21,COc1ccc(C)cc1NC(=O)NCCCCc1ccccc1,22.6% (active)
22,CCCCCCCCCCOC(=O)Cn1c(COc2cccc(OC)c2)[n+](C)c2ccccc21,81.7% (active)
23,O=C(CSc1nnc(-c2ccco2)o1)NCC(=O)c1ccccc1,19.5% (inactive)

row,Structure (SMILES),inhibition
1,O=C(NCCCN1CCN(c2ccc(F)cc2)CC1)Nc1ccc([N+](=O)[O-])cc1,65.1% (active)
2,COc1ccc(NC(=O)C2CCC(CNS(=O)(=O)c3csc(C(N)=O)c3)CC2)cc1OC (configuration not stated),7.62% (inactive)
3,CN(C)CCCN(C(=O)c1ccc(S(=O)(=O)N2CCCc3ccccc32)cc1)c1nc2ccc(F)cc2s1,72.1% (active)
4,COc1ccc(CS(=O)/C(Cl)=C(/Cl)C(=O)Nc2ccc(OC)nc2)cc1 (configuration not stated),63.9% (active)
5,O=C(Nc1ccc2ccccc2c1)Nc1ccc2snnc2c1,61.5% (active)
6,CCN1CCN(c2ccc([N+](=O)[O-])cc2C(=O)c2ccc(Cl)cc2)CC1,41.1% (active)
7,CCSc1nsc(NC(=O)Nc2cccc(C(C)=O)c2)n1,62% (active)
8,COc1ccc(C2Nc3ccccc3C(=O)N2Cc2ccccc2)cc1Cn1nnc2ccccc21 (configuration not stated),32.1% (active)
9,CCOc1ccc(Cn2nnc(C(=O)NCc3ccccc3)c2N)cc1,51.5% (active)
10,CN(c1cccc(NC(=O)Nc2ccc(Cl)cc2)c1)S(C)(=O)=O,67.3% (active)
11,Cc1cccc(CS(=O)(=O)c2ncc(Cl)c(C(=O)Nc3ccc(F)cc3)n2)c1,92.1% (active)
12,CCOc1ccc(C(=O)NC(=S)Nc2ccc(N3CCOCC3)c(Cl)c2)cc1[N+](=O)[O-],24.7% (active)
13,O=C(NCCCN1CCOCC1)c1ccc2c(c1)N(Cc1cccc(F)c1)C(=O)c1ccccc1S2,25.3% (active)
14,COc1cccc(CNCCc2c[nH]c3ccccc23)c1OCc1ccccc1F,83.6% (active)
15,CS(=O)(=O)Nc1cccc(C2=NN(S(=O)(=O)c3ccccc3)C(c3cccs3)C2)c1 (configuration not stated),25.9% (active)
16,Clc1ccc(-c2cc(C3CCNCC3)[nH]n2)c(Cl)c1,35.6% (active)
17,COc1cc(NC(=O)CN2C(=O)NC(C)(c3ccc(OC(F)F)cc3)C2=O)cc(OC)c1OC (configuration not stated),28.4% (active)
18,Cc1cc(Cl)ccc1OCCCC(=O)Nc1cccc(-n2cnnn2)c1,45.7% (active)
19,CCc1ccc2nc(N(CCCN(C)C)C(=O)c3ccc4c(c3)OCCO4)sc2c1,31.3% (active)
20,Cc1ccccc1NC(=S)NC(=O)Cc1ccc(Cl)cc1,65.3% (active)
21,O=C(COc1ccccc1)NCc1ccc2c(c1)OCO2,1.89% (inactive)
22,Cc1ccccc1CN1C(=O)c2ccccc2Sc2ccc(C(=O)NCCCN3CCOCC3)cc21,17% (inactive)
23,Cc1cccc(NC(=O)c2cccc(C(=O)Nc3cccc(C)c3C)n2)c1C,25.4% (active)

row,Structure (SMILES),inhibition
1,CC(C)(C)CC(C)(C)NCC(O)COCCOc1ccc(Br)cc1 (configuration not stated),47.4% (active)
2,C=CCSc1nsc(NC(=O)Nc2cccc(C(C)=O)c2)n1,68.9% (active)
3,O=C(Cc1ccc(Cl)cc1)NC(=S)Nc1ccccc1O,96.4% (active)
4,c1ccc(C2CNCc3c2ccc2ccccc32)cc1 (configuration not stated),73.3% (active)
5,CC(C)(C)NCc1cc(Br)ccc1OC1CCCC1,11.2% (inactive)
6,Clc1ccc(C2CC(c3cccs3)n3ncnc3N2)cc1Cl (configuration not stated),15.5% (inactive)
7,Cc1cccc(-c2nc3ccc(C(=O)NCCN4CCN(C)CC4)cc3nc2-c2cccc(C)c2)c1,34.7% (active)
8,CCC(C(=O)Nc1ccc(C(C)C)cc1)c1ccccc1 (configuration not stated),95.6% (active)
9,Cn1c(=O)c([N+](=O)[O-])c(Oc2ccccc2)c2ccccc21,30.5% (active)
10,CC1CN(C(=O)CCC(=O)NCCCN2CCC(Cc3ccccc3)CC2)c2cc(Cl)ccc2O1 (configuration not stated),49.6% (active)
11,Cc1ccc2[nH]cc(CCNC(=O)c3ccc([N+](=O)[O-])cc3)c2c1,49% (active)
12,COc1ccccc1CNC(=O)COc1ccc(C)nc1[N+](=O)[O-],-4% (inactive)
13,CCN(CC)CCOCCOc1ccc(Cl)c2ccccc12,19.4% (inactive)
14,CCCOc1ccccc1C1CC(=O)Nc2cc3c(cc21)OCO3 (configuration not stated),51.8% (active)
15,O=C(CCc1ccccc1)Nc1ccc(NC(=O)C2CC2)nc1,4.99% (inactive)
16,CCN1/C(=C\c2ccc3ccccc3[n+]2CC)Sc2cc(C)ccc21,42.9% (active)
17,N#CC1=C(SCc2ccc(C#N)cc2)N=C(N)C(c2nc(-c3ccccc3)cs2)C12CCCCC2 (configuration not stated),24.5% (active)
18,CCc1ccc(NC(=O)c2ccc(Cn3cc([N+](=O)[O-])cn3)cc2)cc1,35.1% (active)
19,COc1ccccc1N(C(=O)Cn1nnc2ccccc21)C(C(=O)NCc1ccco1)c1ccc(C)o1 (configuration not stated),25.9% (active)
20,COCCN(Cc1cc2cc3c(cc2nc1Cl)OCO3)C(=O)c1cccc(C)c1,37.5% (active)
21,COc1ccc(C(=O)CSc2nnc(COc3ccccc3)n2Cc2ccco2)cc1,38.8% (active)
22,CCC(C)c1ccccc1NC(=O)CN(C)CC(=O)Nc1ccccc1SC (configuration not stated),24.8% (active)
23,S=C(NCCc1ccccc1)Nc1ccccc1,33.6% (active)

row,Structure (SMILES),inhibition
1,Cc1ccc(CNC(=O)C2CCN(S(=O)(=O)c3ccc4nc5c(c(C(=O)O)c4c3)CC(C)CC5)CC2)cc1 (configuration not stated),10.8% (inactive)
2,CCn1c2ccc(F)cc2c2nnc(SCCN3CCOCC3)nc21,-2.62% (inactive)
3,O=C(CSCc1ccc([N+](=O)[O-])cc1)NCCSCc1ccccc1,28.9% (active)
4,C=CCC1(CC=C)CCCN1C(=O)c1cc(COc2ccc(-n3cncn3)cc2)on1,55.2% (active)
5,CCOC(=O)C1CSC(CC(=O)Nc2ccc(OCC)cc2)C(=O)N1 (configuration not stated),3.62% (inactive)
6,CC(NCc1ccccc1OC1CCCC1)c1ccccc1 (configuration not stated),33% (active)
7,Cc1cc(OC(C)C(=O)NC2CC(C)(C)NC(C)(C)C2)c2c(C)cc(=O)oc2c1 (configuration not stated),-9.17% (inactive)
8,Cc1ccc(NC(=S)N(CCCN2CCC(C)CC2)Cc2ccco2)cc1,-1.82% (inactive)
9,Cc1ccc(S(=O)(=O)n2cnc3ccccc32)c(C)c1,-5.48% (inactive)
10,COc1ccccc1Oc1ccc(S(=O)(=O)Nc2cccnc2)cc1,39.9% (active)
11,CS(=O)(=O)N(CC(O)Cn1c2ccccc2c2ccccc21)c1cccc2ccccc12 (configuration not stated),41.7% (active)
12,O=[N+]([O-])c1ccc(N(CCO)Cc2ccccc2)c([N+](=O)[O-])c1,15.3% (inactive)
13,O=C(COc1ccc(S(=O)(=O)Nc2cccc(C(F)(F)F)c2)cc1)N1CCOCC1,28% (active)
14,Cc1ccccc1CN1C[C@@H]2C[C@@H](c3cn(C)nc3-c3ccccc3)N3CCC[C@@]23C1=O,21.2% (inactive)
15,O=C(CC(=O)Nc1ccc(Cl)c(Cl)c1)N/N=C/c1ccc(O)cc1,12.4% (inactive)
16,Cc1ccc(NC2=C(Cl)C(=O)OC2OC(=O)c2ccccc2C)cc1 (configuration not stated),39.7% (active)
17,Nc1nnc(SCC(=O)Nc2ccc3nc(SCC(=O)Nc4ccccc4)sc3c2)s1,81.6% (active)
18,O=[N+]([O-])/C=C/c1ccc2c(ccn2Cc2ccccc2)c1,104% (active)
19,Cc1ccc(SCc2cc(=O)[nH]c(N3CCCCC3)n2)cc1,-8.9% (inactive)
20,COc1ccc(OC)c(C(c2nnnn2C(C)(C)C)N2CCc3ccccc3C2)c1 (configuration not stated),47.3% (active)
21,Cc1ccc2nc(C)c3c(c2c1)N(c1ccccc1)CC3,22.2% (active)
22,Oc1cccc(/C=N/Nc2ccc(Cl)nn2)c1O,28.3% (active)
23,CCc1c(C)nc2c(-c3ccccc3)c(C)nn2c1Nc1ccc(NC(C)=O)cc1,24.5% (active)
